Experimental data taken from the supplement of paper PMC6992640.
± gives the standard deviation of the averaged measurements.

Experiments:
Assay in all cases: cell viability (% of vehicle); higher = less cytotoxic
Details in all cases: 10 µM; 72 h
HCI01 = system: HCI01 (cells of a triple-negative basal-like breast cancer xenograft)
HCI03 = system: HCI03 (cells of an ER-positive luminal breast cancer xenograft)
HCI09 = system: HCI09 (cells of a triple-negative luminal androgen receptor type breast cancer xenograft)
HCI11 = system: HCI11 (cells of an ER-positive luminal breast cancer xenograft)
HCI13 = system: HCI13 (cells of an ER-positive luminal breast cancer xenograft)
HCI16 = system: HCI16 (cells of a triple-negative basal-like breast cancer xenograft)
UCD52 = system: UCD52 (cells of a triple-negative basal-like breast cancer xenograft)
WHIM2 = system: WHIM2 (cells of a triple-negative basal-like breast cancer xenograft)
WHIM30 = system: WHIM30 (cells of a triple-negative basal-like breast cancer xenograft)
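Also: PDX cells carrying CMV promoter-driven luciferase, viability read as total photon flux per second by IVIS imaging following D-luciferin, vehicle control 0.1% DMSO.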

Row | SMILES | cell viability (HCI01) | cell viability (HCI03) | cell viability (HCI09) | cell viability (HCI11) | cell viability (HCI13) | cell viability (HCI16) | cell viability (UCD52) | cell viability (WHIM2) | cell viability (WHIM30)
1 | CCOc1cc(CC(=O)NC(CC(C)C)c2ccccc2N2CCCCC2)ccc1C(=O)O (configuration not stated) [Repaglinide] | 88 ± 1.1 | 131 | 117 ± 15 | 111 | 80.3 ± 12 | 118 | 80.672 ± 0.07 | 96.8 ± 5.5 | 126 ± 18
2 | O=C(O)c1cc(=O)c2ccccc2o1 [Chromocarb] | 124 ± 23 | 119 | 96.2 ± 1.6 | 78.7 | 71.6 ± 5.2 | 111 | 92.59 ± 0.2 | 103 ± 11 | 85.9 ± 2.8
3 | CC(CN1CC(=O)NC(=O)C1)N1CC(=O)NC(=O)C1 (configuration not stated) [Dexrazoxane] | 83 ± 6.2 | 148 | 102 ± 20 | 92.4 | 110 ± 13 | 103 | 100.8 ± 0.77 | 75.7 ± 5.5 | 131.05 ± 0.028
4 | CN1C(C(=O)Nc2ccccn2)=C(O)c2sc(Cl)cc2S1(=O)=O [Lornoxicam] | 95.2 ± 8.9 | 111 | 84.7 ± 25 | 85.6 | 82.4 ± 9.6 | 98.4 | 86.2 ± 5.5 | 112 ± 2.6 | 99.1 ± 6.5
5 | C=C[C@]1(C)C[C@@H](OC(=O)CSC2C[C@H]3CC[C@@H](C2)N3C)[C@]2(C)[C@H](C)CC[C@]3(CCC(=O)[C@H]32)[C@@H](C)[C@@H]1O (some centres not stated) [Retapamulin] | 73.5 ± 21 | 113 | 83.2 ± 3.2 | 93.3 | 111 ± 10 | 109 | 81.8 ± 4.8 | 80.3 ± 5.3 | 146 ± 15
6 | CN(Cc1ccc(C(C)(C)C)cc1)Cc1cccc2ccccc12.Cl [Butenafine HCl] | 104 ± 1.5 | 99.2 | 117 ± 19 | 104 | 72.7 ± 4.7 | 151 | 81.4 ± 2.7 | 56.2 ± 12 | 142 ± 3.3
7 | O=C(O)C1=COC(OC2OC(CO)C(O)C(O)C2O)C2C(CO)=CCC12 (configuration not stated) [Geniposidic acid] | 99.5 ± 9.7 | 150 | 93.7 ± 17 | 95.6 | 107 ± 12 | 110 | 99.8 ± 10 | 94.3 ± 6 | 143.2 ± 0.61
8 | Cc1nccn1CC1CCc2c(c3ccccc3n2C)C1=O.Cl (configuration not stated) [Ondansetron HCl] | 126 ± 18 | 123 | 93.6 ± 9.8 | 111 | 96.7 ± 2.7 | 104 | 80.3 ± 1 | 83.9 ± 22 | 128 ± 9.2
9 | CCN(CCO)CCCOc1ccc2c(Nc3cc(CC(=O)Nc4cccc(F)c4)[nH]n3)ncnc2c1 [Barasertib (AZD1152-HQPA)] | 136 ± 22 | 118 | 79.2 ± 6.8 | 91.5 | 97.3 ± 5.7 | 143 | 107 ± 20 | 89.4 ± 4 | 131 ± 0.53
10 | CN(Cc1cc(Br)cc(Br)c1N)C1CCCCC1.Cl [Bromhexine HCl] | 95.8 ± 14 | 86.3 | 93 ± 6 | 96.3 | 64.9 ± 2.5 | 106 | 73.8 ± 6.8 | 44.5 ± 15 | 108 ± 3.3
11 | CCCCOc1cc(C(=O)NCCN(CC)CC)c2ccccc2n1 [Dibucaine] | 94.3 ± 30 | 158 | 95.5 ± 9.9 | 93.9 | 135 ± 2 | 135 | 81.16 ± 0.71 | 95.1 ± 14 | 89.012 ± 0.00099
12 | CC(=O)Nc1ccc(O)cc1 [Acetaminophen] | 93.9 ± 24 | 101 | 98.4 ± 7.2 | 80.4 | 116 ± 14 | 126 | 102 ± 6.9 | 92.71 ± 0.48 | 97.4 ± 3.5
13 | COc1ccc2cc([C@H](C)C(=O)[O-])ccc2c1.[Na+] [Naproxen Sodium] | 83.6 ± 6.4 | 111 | 85.8 ± 14 | 106 | 124 ± 29 | 100 | 99.9 ± 3.1 | 102 ± 12 | 121 ± 22
14 | CC(Cc1ccc(O)c(O)c1)(NN)C(=O)O (configuration not stated) [Carbidopa] | 116 ± 20 | 122 | 121 ± 20 | 79.8 | 119 ± 14 | 149 | 124 ± 9.1 | 81.6 ± 11 | 126 ± 6.2
15 | Cc1ccsc1C(=CCCN1CCC[C@@H](C(=O)O)C1)c1sccc1C [Tiagabine] | 96.4 ± 12 | 81.9 | 105 ± 4.9 | 84.2 | 96.9 ± 1.7 | 115 | 89.1 ± 5.2 | 100 ± 22 | 96 ± 12
16 | COc1c(C)c2c(c(O)c1CC=C(C)CCC(=O)O)C(=O)OC2 [Mycophenolic acid] | 99.5 ± 27 | 93.3 | 77.8 ± 17 | 75.1 | 102 ± 9.5 | 104 | 94 ± 6.1 | 65.8 ± 7.6 | 151 ± 1.2
17 | COC(=O)C1CC2=CC(=O)CCC2(C)C23OC2CC2(C)C(CC[C@]24CCC(=O)O4)C13 (some centres not stated) [Epleremone] | 90.4 ± 5.2 | 105 | 100 ± 24 | 90.1 | 94.7 ± 9.2 | 116 | 100 ± 7.6 | 108 ± 4.6 | 114 ± 3.4
18 | CCN(CC)CC(=O)Nc1c(C)cccc1C [Lidocaine] | 107 ± 5.8 | 94.4 | 105 ± 5.4 | 100 | 100 ± 3.6 | 93.9 | 90.9 ± 16 | 74.4 ± 18 | 122 ± 21
19 | CN(Cc1cnc2nc(N)nc(N)c2n1)c1ccc(C(=O)NC(CCC(=O)O)C(=O)O)cc1 (configuration not stated) [Methotrexate] | 101 ± 8.6 | 115 | 91.1 ± 13 | 113 | 104 ± 7.5 | 93.4 | 89.1 ± 8.7 | 101 ± 2.1 | 94.9 ± 13

Row | SMILES | cell viability (HCI01) | cell viability (HCI03) | cell viability (HCI09) | cell viability (HCI11) | cell viability (HCI13) | cell viability (HCI16) | cell viability (UCD52) | cell viability (WHIM2) | cell viability (WHIM30)
20 | OCC1OC(c2ccc(Cl)c(Cc3ccc(OC4CCOC4)cc3)c2)C(O)C(O)C1O (configuration not stated) | 94.9 ± 15 | 132 | 90.7 ± 14 | 84.1 | 87.5 ± 14 | 113 | 94 ± 1.7 | 112 ± 7 | 114 ± 9.9
21 | O=C(O)CCc1nc(-c2ccccc2)c(-c2ccccc2)o1 [Oxaprozin] | 121 ± 25 | 102 | 89.1 ± 2.8 | 106 | 108 ± 1.6 | 122 | 99.29 ± 0.38 | 101 ± 11 | 151 ± 17
22 | Cn1c(=O)c2c(ncn2CC(O)CO)n(C)c1=O (configuration not stated) [Dyphylline] | 98.4 ± 7.5 | 122 | 98 ± 15 | 114 | 117 ± 14 | 85.9 | 90.2 ± 3.7 | 104 ± 1.1 | 119 ± 24
23 | CC(CCC(=O)O)C1CCC2C3CCC4CC(O)CCC4(C)C3CC(O)C12C (configuration not stated) [Deoxycholic acid] | 119 ± 25 | 143 | 107 ± 23 | 103 | 107.1 ± 0.2 | 87.1 | 112 ± 3.8 | 104 ± 19 | 91.5 ± 0.73
24 | Nc1nc(=O)c2c(CCc3ccc(C(=O)NC(CCC(=O)[O-])C(=O)[O-])cc3)c[nH]c2[nH]1.[Na+].[Na+] (configuration not stated) [Pemetrexed] | 94.1 ± 3.5 | 102 | 88.7 ± 10 | 92.9 | 105 ± 5.3 | 105 | 93.4 ± 13 | 95.2 ± 9.6 | 130 ± 10
25 | Cc1cn(C2CC(N=[N+]=[N-])C(CO)O2)c(=O)[nH]c1=O (configuration not stated) [Zidovudine] | 104 ± 3.4 | 160 | 116 ± 1.2 | 101 | 124 ± 7.2 | 143 | 123 ± 16 | 98.22 ± 0.63 | 144 ± 7.7
26 | CC(C)(C)NCC(O)c1cc(O)cc(O)c1.CC(C)(C)NCC(O)c1cc(O)cc(O)c1.O=S(=O)(O)O (configuration not stated) [Terbutaline Sulfate] | 114.4 ± 0.83 | 110 | 98.9 ± 20 | 109 | 88.5 ± 2.1 | 127 | 79.6 ± 5.6 | 106 ± 18 | 123 ± 6
27 | CN(CCOc1ccc(NS(C)(=O)=O)cc1)CCc1ccc(NS(C)(=O)=O)cc1 [Dofetilide] | 101.7 ± 0.3 | 114 | 94.8 ± 5.2 | 94.2 | 97.8 ± 17 | 89.3 | 81.6 ± 13 | 90.2 ± 10 | 106 ± 5.1
28 | COc1cc(C2c3cc4c(cc3C(OC3OC5COC(c6cccs6)OC5C(O)C3O)C3COC(=O)C23)OCO4)cc(OC)c1O (configuration not stated) [Teniposide] | 104 ± 2.6 | 112 | 105 ± 36 | 111 | 134 ± 40 | 118 | 111 ± 1.8 | 87.3 ± 23 | 96.6 ± 4.3
29 | COc1nc(N)nc2c1ncn2C1OC(CO)C(O)C1O (configuration not stated) [Nelarabine] | 127 ± 20 | 117 | 113 ± 0.87 | 95.9 | 86.3 ± 5.3 | 98.4 | 111 ± 21 | 96.7 ± 21 | 115 ± 17
30 | OCC(O)C(O)C(O)C(O)CO (configuration not stated) [Sorbitol] | 89.2 ± 28 | 132 | 92.6 ± 8.6 | 84 | 102 ± 3.2 | 111 | 87.63 ± 0.58 | 86.6 ± 8.6 | 83.33 ± 0.53
31 | CC(C)(C)NC(=O)C1CCC2C3CCC4NC(=O)C=CC4(C)C3CCC12C (configuration not stated) [Finasteride] | 136 ± 20 | 115 | 103 ± 8.5 | 125 | 96.2 ± 4.9 | 99.8 | 81.1 ± 1.1 | 94 ± 1.5 | 156 ± 18
32 | CC1c2cccc(O)c2C(O)=C2C(=O)C3(O)C(O)=C(C(N)=O)C(=O)C(N(C)C)C3C(O)C21.Cl (configuration not stated) [Doxycycline HCl] | 91.6 ± 4.1 | 106 | 90.6 ± 17 | 83.7 | 84 ± 14 | 104 | 89.9 ± 2.7 | 118 ± 14 | 98.7 ± 9.1
33 | COc1ccc2c(c1)C(=O)N(CCc1ccc(S(=O)(=O)NC(=O)NC3CCCCC3)cc1)C(=O)C2(C)C [Gliquidone] | 89.2 ± 83 | 109 | 68.4 ± 19 | 91.4 | 94.6 ± 23 | 142 | 93.5 ± 11 | 130 ± 20 | 137 ± 19
34 | C=C[C@@H]1C[N@@]2CC[C@H]1C[C@@H]2[C@H](O)c1ccnc2ccc(OC)cc12 [Quinidine] | 89 ± 10 | 135 | 102 ± 20 | 102 | 122 ± 8.8 | 123 | 97.9 ± 2.7 | 101 ± 11 | 101 ± 6.2
35 | COC(=O)C(Cc1ccccc1)NC(=O)C(N)CC(=O)O (configuration not stated) [Aspartame] | 120 ± 6.8 | 152 | 104 ± 3.9 | 119 | 161 ± 4.4 | 117 | 100 ± 21 | 131 ± 23 | 128 ± 6.7
36 | Cl.O=C1CN2Cc3c(ccc(Cl)c3Cl)NC2=N1 [Anagrelide HCl] | 121 ± 3.8 | 140 | 103 ± 9.3 | 120 | 128 ± 11 | 103 | 84.4 ± 4.6 | 116 ± 3.4 | 98.1 ± 2.5
37 | CN(C)CCC=C1c2ccccc2Sc2ccc(Cl)cc21 [Chlorprothixene] | 85.8 ± 14 | 87.1 | 71.9 ± 13 | 93.9 | 105 ± 2.6 | 83.8 | 54.4 ± 2.5 | 49.9 ± 20 | 124 ± 13
38 | O=c1ccn(C2OC(CO)C(O)C2O)c(=O)[nH]1 (configuration not stated) [Uridine] | 106 ± 10 | 115 | 100.8 ± 0.17 | 100 | 103 ± 21 | 104 | 85.6 ± 2.8 | 89.7 ± 4.7 | 131 ± 9.8
